Measurements as given in PubChem BioAssay (NCATS).
Inconclusive results are not listed. Values without a mark were called inactive. Activity calls are given as the source filed them. Calls come from the whole dose curve; as a rule, active = well fitted inhibition curve with a large enough effect; inconclusive = small, poorly fitted or top-dose-only effect; inactive = flat fitted curve, though single readings scatter.

These compounds were tested on MKL-1 (assay: qHTS assay to identify novel small-molecules to repurpose for Merkel cell carcinoma treatment (AID 1296009; note: nearly all actives have a fitted effect of over 60% in size)). Conditions: MCC and control cell lines, CellTiter-Glo viability, 72 h; series mostly up to 46 µM; activity change, negative = cytotoxicity: at the top concentration.
Text: MCC is a rare and aggressive neuroendocrine skin cancer with limited treatment options. Approximately 80% of MCCs have the Merkel cell polyomavirus (MCPyV) DNA integrated into the host genome (virus-positive: VP-MCC) and viral oncogenes drive oncogenesis. The remaining MCCs are virus-negative (VN-MCC) and are caused by UV mutagenesis. To identify novel treatments for VP-MCC and/or VN-MCC we screened three VP-MCC cell lines (WAGA, MKL-1, MKL-2), three VN-MCC cell lines (MCC-13, MCC-26, UISO), and four immortalized, non-transformed control cell lines (HaCaT, HEK293T, CRL7250, NIH-3T3) against ~2,400 compounds in the NCGC Pharmaceutical Collection (NPC) and ~1,900 compounds in the Mechanism Interrogation PlatE (MiPE). Using cell viability as a readout (CellTiter-Glo assay) we found both overlapping and distinct drugs that can be repurposed for the treatment of VP-MCC and VN-MCC.
A high-throughput screen was conducted in 1536-well white flat bottom plates (Corning) on a Kalypsys robotic system. Cell lines WAGA, MKL-1, MKL-2, MCC-13, MCC-26, UISO, HaCaT, HEK293T, CRL7250, and NIH-3T3 were screened against 2 small molecule annotated drug libraries NPC and MIPE in dose response (8 and 11 pt. respectively) measuring cell viability after 72 hours of incubation. […] A 1,536 pintool (Kalypsys) was used to transfer 23 nL of compound in DMSO to the 1,536-well assay plates. After 72 hr incubation at 37 degree celsius, 2.5 uL of CellTiter-Glo (Promega) was dispensed into each well using a BiorapTR. Plates were incubated at room temperature for 10 min, transferred to a ViewLux (PerkinElmer) and the luminescence was recorded using an exposure time of 2 seconds. Relative luminescence units (RLUs) were normalized to in-plate controls (no cells as a positive (cytotoxicity) control, DMSO as negative control) and the normalized data was processed using NCATS in-house software.
% is set by controls: 0 for no effect and ±100 for the full control effect; potency is the fitted concentration of half-maximal effect.

| SMILES | activity change, negative = cytotoxicity | Potency |
| --- | --- | --- |
| CCn1ccnc1CC1COc2ccccc2O1 (stereo not given) | 13.7% | – |
| CN1C(=O)CC[C@H]1c1cccnc1 | 9.2% | – |
| CC1=NS(=O)(=O)c2cc(Cl)ccc2N1 | 4.85% | – |
| C(=C\c1ccccc1)/CN1CCN(C(c2ccccc2)c2ccccc2)CC1 | 7.33% | – |
| C[C@]12CCC(=O)C=C1CC[C@@H]1[C@@H]2CC[C@@]2(C)[C@H]1CC[C@]2(O)C(=O)CO | 2.89% | – |
| CCCCCN(CCCCC)C(=O)C(CCC(=O)O)NC(=O)c1ccc(Cl)c(Cl)c1 (stereo not given) | -3.03% | – |
| C[C@]12CCC(=O)C=C1CC[C@@H]1[C@@H]2C(=O)C[C@@]2(C)[C@H]1CC[C@]2(O)C(=O)CO | 13.4% | – |
| COC(=O)C1=C(C)NC(C)=C(C(=O)OC(C)(C)CN(C)CCC(c2ccccc2)c2ccccc2)C1c1cccc([N+](=O)[O-])c1 (stereo not given) | – | 23.7 µM (active) |
| CN(C)CCCN1c2ccccc2Sc2ccccc21 | -20.3% | – |
| OCCN1CCN(CCCN2c3ccccc3C=Cc3ccccc32)CC1 | 4.32% | – |
| CCCCNc1ccc(C(=O)OCCN(C)C)cc1 | 3.4% | – |
| CCN1CCc2nc(N)oc2CC1 | 5.1% | – |
| CCCCOCCOCCOCc1cc2c(cc1CCC)OCO2 | – | inactive |
| Cc1scc2c1N(C(=O)CN1CCN(C)CC1)c1ccccc1NC2=O | 7.01% | – |
| C[N+](C)(C)CCOC(N)=O | 12.2% | – |
| CCN(CC)CC(=O)Nc1c(C)cccc1C | -13.7% | – |
| FC(F)(F)c1ccccc1-n1ccnc1 | 5.32% | – |
| O=C(CCCN1CCC(O)(c2cccc(C(F)(F)F)c2)CC1)c1ccc(F)cc1 | -1.12% | – |
| N[C@@H](COP(=O)(O)O)C(=O)O | -1.2% [at 16.1 µM] | – |
| CCN(Cc1ccncc1)C(=O)C(CO)c1ccccc1 (stereo not given) | -10.7% | – |

| SMILES | activity change, negative = cytotoxicity | Potency |
| --- | --- | --- |
| O=C(CCNNC(=O)c1ccncc1)NCc1ccccc1 | -12.4% | – |
| CCN(CC)CCCN(c1ccccc1)C1Cc2ccccc2C1 | -16.8% | – |
| C[C@]12C=CC(=O)C=C1CC[C@H]1[C@@H]3C[C@@H](O)[C@](O)(C(=O)CO)[C@@]3(C)C[C@H](O)[C@@]12F | 13.4% | – |
| CCCCNc1c(C(=O)OCC)c(C)nc2c1cnn2CC | -12.3% | – |
| CCCCCCCC/C=C\CCCCCCCC(=O)NCc1ccc(O)c(OC)c1 | -22.1% | – |
| Cc1nc2c([nH]1)c(=O)n(C)c(=O)n2Cc1ccco1 | -7.07% | – |
| COc1ccc(CN(CCN(C)C)c2ccccn2)cc1 | 2.43% | – |
| CNC1(C)C2CCC(C2)C1(C)C (stereo not given) | -13.4% | – |
| COCCc1ccc(OCC(O)CNC(C)C)cc1 (stereo not given) | -0.155% | – |
| c1ccc2c(c1)CCCC2C1=NCCN1 (stereo not given) | 6.87% | – |
| CCN(CC)CCNC(=O)c1ccc(NC(C)=O)cc1 | -7.76% | – |
| CCOC(=O)C1=C(C)NC(C)=C(C(=O)OC)C1c1cccc(Cl)c1Cl (stereo not given) | 3.73% | – |
| CN(C)C(=O)Oc1ccc[n+](C)c1 | 2.99% | – |
| CC(=O)Oc1cc(C(C)C)c(OCCN(C)C)cc1C | 14.9% | – |
| CN(C)[C@@H]1C(=O)C(C(N)=O)=C(O)[C@@]2(O)C(=O)C3=C(O)c4c(O)ccc(Cl)c4[C@@H](O)[C@H]3C[C@@H]12 | -4.84% | – |
| C[C@H](CS)C(=O)N1CCC[C@H]1C(=O)O | 6.54% | – |
| O=C1CC2(CCCC2)CC(=O)N1CCCCN1CCN(c2ncccn2)CC1 | -7.24% | – |
| CC(C)(Oc1ccc(CCNC(=O)c2ccc(Cl)cc2)cc1)C(=O)O | 1.15% | – |
| CCCCNC(=O)NS(=O)(=O)c1ccc(C)cc1 | -4.81% | – |
| CCCNC(C)C(=O)Nc1ccccc1C (stereo not given) | 4.23% | – |
